A selection: hits, their analogues and other compounds. The true share with any hit is near 3.2%.
MsrA inhibitor = inhibits bovine methionine sulfoxide reductase A; purified bovine MsrA, absorbance read-out; inhibition, % at 15.5 µM; 360,000 tested, 0.75% active; AID 651718; in the data active means inhibition above about 4.5%;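 further: 0% = vehicle wells with enzyme and 100% = reference inhibitor wells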
MsrA act = bovine methionine sulfoxide reductase A activation; purified bovine MsrA, absorbance read-out; activation, % at 10.6 µM; 360,000 tested, 0.3% active; in the data active means activation above about 7.5%;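 further: 0% = vehicle and 100% = reference activator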
NadD inh = inhibitors of Staphylococcus aureus NadD; purified NadD enzyme, colorimetric absorbance read-out; inhibition, % at 20 µM; 360,000 tested, 0.78% active; AID 602399; in the data active means inhibition above about 26%
rCAG RNA binder = r(CAG) repeat RNA binding | AID 651821 | inhibition, % at 3 µM | 370,000 tested, 1.3% active | TO-PRO-1 dye displacement fluorescence;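 active means inhibition above the plate cutoff, the mean of all test compounds on that plate plus 3 SD, cut at about 35% in these data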;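 further: 0% = DMSO alone and 100% = 100 µM mitoxantrone as full dye displacement; higher means more dye released from RNA so lower well fluorescence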
Pemphigus Ab inh = inhibitors of pemphigus antibody binding to human desmoglein-3. DSG3-coupled beads, scFv-anti-DSG3-GFP binding, flow cytometry; hits give low values. P32926. AID 588358. binding (percent of control), % at 10 µM. 310,000 tested, 0.48% active;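 active means binding more than 3 SD below its plate's average and above zero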;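 further: hits lower antibody fragment binding to DSG3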
DAGLB inhibitor = blocks human DAGLB lipase activity | HEK293T DAGLB membrane lysate, EnzChek fluorogenic substrate | 340,000 tested, 0.059% active | inhibition, % at 5.17 µM | AID 504411; in the data active means inhibition above about 34%;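 further: 0% = enzyme with vehicle and 100% = wells lacking enzyme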
MsrA activ conf = confirmation of bovine methionine sulfoxide reductase A activators | activation, % at 10.6 µM | 1,000 tested, 12% active | AID 602270 | purified bovine MsrA, absorbance read-out | shares compounds with MsrA act; in the data active means activation above about 4%;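 further: enzyme coupled to thioredoxin and thioredoxin reductase with NADPH; 0% = vehicle wells and 100% = reference activator wells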
NadD inh conf = confirmation of Staphylococcus aureus NadD inhibitors; AID 624309; shares compounds with NadD inh; inhibition, % at 20 µM; 2,000 tested, 13% active; purified S. aureus NadD, colorimetric enzyme assay; in the data active means inhibition mostly above about 42%, no sharp cut-off; inactive means mostly below about 42%
rCAG binder conf = r(CAG) RNA repeat binding, confirmation; inhibition, % at 3 µM; TO-PRO-1 dye displacement fluorescence; 4,300 tested, 70% active; shares compounds with rCAG RNA binder;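 active means inhibition above a per-plate cutoff, the mean inhibition of sample wells plus 3 SD, cut at about 35% in these data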;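 further: loss of TO-PRO-1 fluorescence as compound displaces dye from 1x1 AA loop RNA; 0% = DMSO only wells and 100% = 100 µM mitoxantrone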
dCAG dye counter = DNA CAG dye complex inhibition counter-screen | shares compounds with rCAG RNA binder | d(CAG) DNA oligo TO-PRO-1 dye displacement, fluorescence | inhibition, % at 3 µM | 4,300 tested, 94% active | AID 652068;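 active means inhibition above its plate's cutoff, the mean test-well inhibition plus 3 SD, cut at about 4.8% in these data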;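 further: 0% = DNA dye mix with DMSO and 100% = 100 µM mitoxantrone; hits displace the dye from DNA and so lower well fluorescence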
* = called active by the depositor; nt = no result shown.

SMILES	MsrA inhibitor	MsrA act	NadD inh	rCAG RNA binder	Pemphigus Ab inh	DAGLB inhibitor	NadD inh conf	others
COc1ccc(-c2csc(NC(=O)c3ccccc3NS(=O)(=O)c3ccc(F)c(F)c3)n2)cc1	2	15*	6	89*	97	11	nt	MsrA activ conf=-4;rCAG binder conf=90*;dCAG dye counter=75*
O=C(COC(=O)c1cc(-c2ccco2)nc2ccccc12)NCc1ccccc1	0	-5	46*	38*	82	-8	19	rCAG binder conf=10;dCAG dye counter=4
CCOC(=O)C1=C[C@@H](CC)N(S(=O)(=O)c2ccc(C)cc2)[C@H]1c1cccs1	-1	-1	-10	0	nt	nt	nt
Cc1ccc(S(=O)(=O)N(Cc2ccc(Cl)cc2)c2ccccc2C(=O)O)cc1	-1	-7	-8	30	107	2	nt
CCNC(=O)C1(C)CCN(C(=O)c2cccnc2SC)C1 (stereo not drawn)	-1	-8	-1	2	nt	nt	nt
CCn1nc(NC(=O)C(C)(C)C)c2cc3cccc(C)c3nc21	0	-8	-8	-5	115	-11	nt
CCCNc1c(F)c(F)c2c(C)c3ccccc3nc2c1F	0	-1	39*	26	115	-9	17
COc1ccc(Br)cc1/C=c1\sc2nc(-c3ccco3)nn2c1=O	0	-2	40*	46*	90	6	13	rCAG binder conf=42*;dCAG dye counter=21*
O=C(COC(=O)c1c2c(nc3ccccc13)/C(=C\c1ccco1)CC2)NC1CCCC1	1	1	64*	60*	86	13	51*	rCAG binder conf=59*;dCAG dye counter=33*
O=C(/C=C/c1ccco1)NC(=S)Nc1nc(-c2ccc3ccccc3c2)cs1	2	-4	30*	40*	93	1	2	rCAG binder conf=20;dCAG dye counter=14*
N#Cc1cccc(NC(=O)CSc2ccc3c4c(cccc24)C(=O)c2ccccc2-3)c1	-1	-1	13	-6	180	-84	nt
CC(=O)c1sc(Nc2nc3ccc(F)cc3s2)nc1C	0	7.8*	1	36*	103	5	nt	MsrA activ conf=-1;rCAG binder conf=28;dCAG dye counter=8.0*
COc1ccc([N+](=O)[O-])cc1NC(=S)NC(C)=O	2	-4	1	0	101	0	nt
CCn1c(C)nc2cc(C(=O)N/N=C/c3cccc(OC)c3O)ccc21	2	-5	-2	5	100	4	nt
COc1cccc(C(=O)N2CCCc3ccccc32)c1OC	0	-5	1	2	105	-1	nt
CCOC(=O)C1=C[C@@H](c2ccccc2)N(S(=O)(=O)c2ccc(C)cc2)[C@H]1c1ccc(F)cc1	1	-9	2	7	nt	nt	nt
Cc1ccsc1/C=C/C1=Cc2c(sc(NC(=O)CSc3n[nH]c(N)n3)c2C#N)C(C)(C)C1	2	-4	64*	55*	70*	13	42	rCAG binder conf=53*;dCAG dye counter=26*
C/C(=N\NC(=O)c1ccncc1)c1ccc(N2CCOCC2)cc1	3	-11	-5	3	77	-1	nt
Cc1cc(C)c2nc(N3C(=O)C(O)=C(C(=O)c4ccco4)C3c3ccco3)sc2c1 (stereo not drawn)	0	-4	39*	81*	102	17	46	rCAG binder conf=82*;dCAG dye counter=49*
CCOc1ccc(N2C(=O)CC(Sc3nc(-c4cccs4)cc(C(F)(F)F)c3C#N)C2=O)cc1 (stereo not drawn)	2	10*	22	54*	104	1	nt	MsrA activ conf=-2;rCAG binder conf=19;dCAG dye counter=13*
COC(=O)C1CN(C2CCCC2)CCS(=O)(=O)N1Cc1ccccc1 (stereo not drawn)	nt	nt	nt	2	nt	nt	nt
O=C(Nc1ccc(Cl)cc1)[C@@H]1[C@@H]2C(=O)N(c3ccc(Cl)cc3)C(=O)[C@@H]2[C@H]2C=CC=NN21	2	-1	37*	23	100	11	11
CCN(CCO)c1nc(SC)nc2c1sc1nc(-c3ccco3)c3c(c12)CCC3	nt	-12	-5	nt	101	-3	nt
COc1ccc(CN2C[C@@]3(O)CC[C@@H](O)[C@@H](OC)[C@@H]3[C@@]2(C)[C@H](O)CC=C(C)C)cc1	0	nt	nt	-1	nt	nt	nt
Cc1ccc(CC(=O)N/N=C/c2ccc(OC(=O)c3ccc([N+](=O)[O-])cc3)cc2)cc1	0	-3	33*	1	99	0	5
SMILES	MsrA inhibitor	MsrA act	NadD inh	rCAG RNA binder	Pemphigus Ab inh	DAGLB inhibitor	NadD inh conf	others
Cc1ccc(-c2ccc(/C=N\NC(=O)c3cc4c(ccc5ccccc54)o3)o2)cc1[N+](=O)[O-]	0	-2	45*	3	94	-3	10
Brc1ccc(CSc2nnc(SCc3ccccc3)s2)cc1	nt	nt	nt	3	nt	nt	nt
Cc1cc(=O)[nH]c(SCC(=O)Nc2ccc(F)cc2)c1C#N	-1	-4	-4	5	103	nt	nt
O=C(CCCCCn1c(=S)[nH]c2ccc(Br)cc2c1=O)NCC1CCCO1 (stereo not drawn)	1	-4	4	5	99	1	nt
CCCc1cc(=O)[nH]c(SCC(=O)Nc2sc3c(c2C#N)CCC(C)C3)n1 (stereo not drawn)	0	-11	28*	66*	107	6	45	rCAG binder conf=53*;dCAG dye counter=20*
Cc1ccc(NC(=O)c2c3c(nc4ccccc24)CCC3)cc1	1	-3	-1	13	107	0	nt
COC(=O)N=Nc1c(O)[nH]c2ccc(Br)cc12	0	-4	-9	2	98	1	nt
CCOC(=O)[C@]12CCCCC/C=C\1N(CCc1ccc(Cl)cc1)C(=O)[C@H]2CC(=O)NCCCOC	nt	nt	nt	0	nt	nt	nt
OC(CNCCC1C=Nc2ccccc21)Cn1c2ccc(Cl)cc2c2cc(Cl)ccc21 (stereo not drawn)	-1	-3	34*	15	129	0	20
Nc1sc(-c2ccccc2)cc1C(=O)NCCc1c[nH]c2ccccc12	1	nt	nt	16	nt	nt	nt
CN(CCC#N)C(=O)COC(=O)c1c2c(nc3ccccc13)/C(=C\c1ccco1)CC2	2	-4	42*	65*	123	2	58*	rCAG binder conf=57*;dCAG dye counter=31*
Cc1cc(C)c(S(=O)(=O)c2cccc(Cl)c2)c(Cl)n1	0	-11	-5	3	98	-1	nt
O=C(C[C@H]1C[C@H](C(=O)N2CCOCC2)[C@@]2(CCC3CCCC3)c3[nH]c4cc(-c5ccco5)ccc4c3CCN2C1=O)NCCC1=CCCCC1	nt	-3	29*	nt	100	6	13
Cc1ccccc1CS(=O)(=O)Cc1ccc(C(=O)Nc2ccc(F)cc2F)o1	nt	nt	nt	3	nt	nt	nt
O=C(Nc1cc(S(=O)(=O)Nc2ccc(Cl)cc2)ccc1O)c1ccc(S(=O)(=O)N2CCCCCC2)cc1	0	-7	44*	47*	104	20	34	rCAG binder conf=73*;dCAG dye counter=38*
CCOC(=O)c1c(-c2ccc(-c3ccccc3)cc2)csc1NC(=O)C1C2CCC(O2)C1C(=O)O (stereo not drawn)	0	-7	38*	51*	105	12	57*	rCAG binder conf=67*;dCAG dye counter=27*
